In the library only some 7% were active in any assay of this set; here they are far more common.
USP30 inh – inhibitors of human USP30 deubiquitinase; AID 1645860, 2021; Ubiquitin carboxyl-terminal hydrolase 30 (Homo sapiens), Q70CQ3; inhibition, % at 25 µM; hit rate 5.3% among 47,000; purified USP30, Ub-rhodamine cleavage fluorescence
USP28 inh – inhibitors of human USP28 deubiquitinase; inhibition, % at 25 µM; AID 1645857, 2021; purified USP28, Ub-rhodamine cleavage fluorescence, 30 min; hit rate 3% among 47,000
Target sequence (Q96RU2 whole entry, looked up): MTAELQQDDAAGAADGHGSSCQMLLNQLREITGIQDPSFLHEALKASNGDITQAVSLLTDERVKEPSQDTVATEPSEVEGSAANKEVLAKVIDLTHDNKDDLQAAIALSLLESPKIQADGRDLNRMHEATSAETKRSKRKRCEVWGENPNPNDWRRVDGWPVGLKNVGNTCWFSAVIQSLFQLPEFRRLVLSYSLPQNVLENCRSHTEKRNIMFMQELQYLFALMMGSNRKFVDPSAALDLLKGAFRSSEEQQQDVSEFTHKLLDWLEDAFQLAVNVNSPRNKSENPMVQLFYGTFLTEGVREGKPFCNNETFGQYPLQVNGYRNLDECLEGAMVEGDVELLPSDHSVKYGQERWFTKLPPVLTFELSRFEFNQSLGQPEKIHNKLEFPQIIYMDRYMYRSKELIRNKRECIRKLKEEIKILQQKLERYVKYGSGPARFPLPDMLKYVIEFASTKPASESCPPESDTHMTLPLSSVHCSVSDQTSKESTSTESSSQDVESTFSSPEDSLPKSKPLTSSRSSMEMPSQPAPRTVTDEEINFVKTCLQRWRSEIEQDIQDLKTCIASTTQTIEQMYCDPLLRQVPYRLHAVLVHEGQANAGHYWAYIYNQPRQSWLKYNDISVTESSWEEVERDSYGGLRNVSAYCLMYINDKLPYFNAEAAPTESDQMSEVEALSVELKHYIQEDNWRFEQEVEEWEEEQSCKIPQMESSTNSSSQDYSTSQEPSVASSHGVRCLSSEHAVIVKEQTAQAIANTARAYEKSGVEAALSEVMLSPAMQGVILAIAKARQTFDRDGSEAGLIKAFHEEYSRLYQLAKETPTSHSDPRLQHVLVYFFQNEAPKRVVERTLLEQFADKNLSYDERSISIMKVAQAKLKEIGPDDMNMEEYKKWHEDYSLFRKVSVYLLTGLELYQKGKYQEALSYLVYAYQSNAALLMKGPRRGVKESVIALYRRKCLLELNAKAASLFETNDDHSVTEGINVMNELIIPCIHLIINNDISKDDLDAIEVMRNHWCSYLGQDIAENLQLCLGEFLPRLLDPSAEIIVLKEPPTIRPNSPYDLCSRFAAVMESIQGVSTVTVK
* hit, by the source's call. Rule as the data show it: active = inhibition above about 30%; inactive = the rest.

SMILES	USP30 inh	USP28 inh
O=C(OCC(=O)N1CCC(Cc2ccccc2)CC1)c1ccc2c(c1)S(=O)(=O)N=C1CCCCCN12	48.6*	21.1
O=C(C1CCC1)N1CCCC(Cc2cnc(-c3ncc[nH]3)cn2)C1 (stereo not given)	-2.8	-10.8
COc1cc(C)cc2c1C(=O)c1c(cc(O)c(Cl)c1O)C2=O	6.8	79.8*
O=C1[C@@H]2Cc3ccccc3CN2C(=O)N1c1cccc2ccccc12	33.1*	13.1
COCCN1C(=O)CO[C@H]2CN(C(=O)c3cn4c(C)cccc4n3)C[C@@H]21	0.2	1.8
CNc1nc(C2CCCCN2Cc2ccc3ncccc3c2)nc2c1CCN(C(C)=O)C2 (stereo not given)	-25.7	-13.3
COc1ccccc1OCc1nnc(SCC(=O)c2ccc(F)cc2)n1C	0.4	-3.8
COc1ccc(S(=O)(=O)N2CCCCC2)cc1NC(=O)c1ccc(OCC2CCCO2)cc1 (stereo not given)	46.9*	11.0
Cc1ccc(-n2nnc(C(=O)Nc3ccc(F)cc3)c2C)cc1C	14.3	1.6
O=C(NC1CCN(c2nnc3ccccn23)CC1)c1ccc2c(c1)OCO2	-0.1	8.5
O=C(c1ccc(F)cc1)N1CCN(Cc2nnnn2-c2ccc(F)cc2)CC1	4.3	-3.9
Cc1cc(NCCC(=O)Nc2ccccc2C)n2nc(-c3cccnc3)nc2n1	-20.2	-6.1
O=C(NCc1nnnn1-c1ccccc1)Nc1c(F)cccc1F	23.5	2.6
COc1ccccc1CN(C(=O)c1ccco1)C(C(=O)NC1CCCC1)c1ccc(Cl)cc1 (stereo not given)	48.2*	9.7
COc1ccc2[nH]c3c(c2c1)CCN1C(=O)CN(CCCn2ccnc2)C(=O)[C@]31C	-2.8	3.3
CN(C)S(=O)(=O)c1cccc(NC(=O)c2ccc(N3CCCC3=O)cc2)c1	32.0*	44.2*
Cc1cccc(CNC(=O)C2CCCN(S(=O)(=O)N3CCCCC3)C2)c1 (stereo not given)	10.9	9.7
COc1ccc(C(=O)Nc2cccc(N3CCCCC3=O)c2)cc1	7.8	9.8
COc1cc(C(=O)OC(C)C(=O)Nc2ccc(Oc3ccccc3)cc2)ccc1OCc1ccccc1 (stereo not given)	-25.9	-9.1
COc1ccc(CCn2cnc3c([nH]c4ccccc43)c2=O)cc1	96.1*	35.1*
O=C(NCc1ccccc1CN1CCCC1)c1cccc2cccnc12	-27.3	37.0*
O=C1NC2(CCc3ccccc31)CCN(C(=O)Cc1ccc(F)cc1)C2 (stereo not given)	10.1	4.2
O=C1C/C(=C\c2cccc(Br)c2)Cc2ccccc21	20.6	34.0*
Cc1cc(C)c2c(N3CCOCC3)nc(C(=O)N(C)Cc3ccccc3)nc2n1	-215.7	-61.9
CCc1ccc(-n2nnc(C(=O)Nc3ccc(F)cc3)c2C)cc1	32.2*	14.9
SMILES	USP30 inh	USP28 inh
O=C(NCc1ccc2c(c1)OCO2)C1(c2ccccc2)CCCC1	-2.6	-2.5
Cc1ccc(NC(=O)CNC(c2ccccc2)c2ccccc2)c(F)c1	0.0	1.4
CCc1nccn1Cc1nc(-c2ccc(Cl)cc2)no1	-14.6	42.8*
COc1cc(CO)cc2c1C(=O)c1c(O)cc(O)cc1C2=O	29.5	6.0
CCN1C(=O)Cc2cc(NS(=O)(=O)c3cc(C)ccc3C)ccc21	19.1	8.0
O=C(Nc1cccnc1)NC1CCCCC1	-16.5	-0.4
CC(C)(C)c1ccc(OCCCC(=O)Nc2ccc(S(=O)(=O)N3CCCC3)cc2)cc1	-34.5	-26.1
Cc1nnc(-c2nnc(NC3CCCC3)c3ccccc23)o1	16.6	12.0
COc1ccc(Nc2nc(NCCc3ccccc3)nc3c2cnn3C)cc1	-1.1	-6.8
Cc1nccn1Cc1nc(-c2ccccc2)no1	1.4	17.5
Clc1cccc(COc2ccc(-n3cnnn3)cc2)c1	18.4	49.4*
CCOC(=O)c1ccc2nc(N3C(=O)c4oc5ccccc5c(=O)c4C3c3ccco3)sc2c1 (stereo not given)	-27.1	-9.4
Cc1ccccc1-c1nc2[nH]c(=O)cc(NC(=O)Cc3ccccc3)n2n1	-242.5	-66.1
Fc1ccc(-c2ccc(SCc3nc(-c4ccc(Cl)cc4)no3)nn2)cc1	-42.6	-14.0
O=C1C/C(=C\c2cccc(Cl)c2)Cc2ccccc21	39.0*	53.7*
COc1ccc(CC(=O)NCC(c2cccnc2)N2CCc3ccccc3C2)cc1 (stereo not given)	-20.1	0.1
COc1cccc(NC(=O)CSc2nnc(-c3cc4cccc(OC)c4o3)n2C)c1	49.8*	6.9
Cc1cc(NC(=O)C(=O)NCC2CCN(C(C)C)CC2)no1	33.3*	2.3
CO[C@H]1/C=C/[C@@](C)(O)/C=C/C(=O)O[C@H](C)C(C)C(O)C/C=C/1C (stereo not given in full)	-4.4	2.2
Cc1cc(C)cc(NC(=O)Cc2csc(NC(=O)Nc3cccc(Cl)c3)n2)c1	31.6*	24.2
COc1ccc(CCNC(=O)C2CCCN(S(=O)(=O)N3CCC(C)CC3)C2)c(OC)c1 (stereo not given)	32.7*	10.4
CCC(Sc1nc2cc(OC)c(OC)cc2c2nc(C)nn12)C(=O)Nc1cccc(C)c1 (stereo not given)	-0.4	-1.8
COc1ccccc1CNC(=O)c1cc(S(=O)(=O)N2CCCC2)c(C)n1C	1.7	-4.3
CCN1C[C@H]2C3(CCN(S(=O)(=O)c4cccc(OC)c4)CC3)CC[C@@]2(C(=O)NC)C1	-0.2	-8.1
O=C(c1ccccn1)N1CC[C@@H]2CN(Cc3ccc(Cl)cc3)S(=O)(=O)[C@@H]2CC1	2.6	-0.3
SMILES	USP30 inh	USP28 inh
Cc1cc(C(Nc2ccccn2)c2ccc(Cl)cc2)c(NC(=O)c2ccco2)s1 (stereo not given)	-33.6	24.8
Cc1ccc2cccc(NC(=O)COc3ccccc3)c2n1	29.5	13.4
Cc1ccc(NC(=O)COc2ccc(-c3nc(C(C)C)no3)cc2)c(F)c1	31.5*	6.1
COc1ccc(NC(=O)Cn2c(CS(=O)(=O)c3ccc(C)cc3)nc3ccccc32)cc1	50.7*	1.6
C[C@@H]1Cc2cc(O)cc(O)c2C(=O)O[C@H](C)CC(=O)OC[C@@H](O)CC(=O)O[C@H](C)Cc2cc(O)cc(O)c2C(=O)O[C@H](C)CC(=O)O1	-13.9	-3.6
COc1ccc(NC(=O)c2nnn(-c3ccc(F)cc3)c2C)cc1	2.3	18.4
Cc1ccc(S(=O)(=O)Nc2ccc(-c3ccc(N4CCOCC4)nn3)cc2)s1	-48.9	13.2
COc1ccc(CNC(=O)CNc2cc(C)nc3nc(-c4cccnc4)nn23)cc1	30.8*	-9.9
O=C(O)c1ccc(Cl)c(NC(=O)C2COc3ccccc3O2)c1 (stereo not given)	-0.8	-2.5
Cc1cc(C)cc(NC(=O)Cc2nnc3ccc(-c4nc(C)no4)cn23)c1	-22.3	-4.0
O=c1c2ccccc2c(-c2nc(-c3cccnc3)no2)cn1-c1ccc(Cl)cc1	37.5*	6.3
Cc1cccc(C)c1NC(=O)COC(=O)c1ccc2[nH]c3c(c2c1)CCCC3	10.3	-15.1
COc1cccc(NS(=O)(=O)c2ccc3c(c2)N(C)CCO3)c1	-5.3	-0.7
O=C(COc1ccc(Cl)cc1)Nc1ccccc1C(=O)Nc1ccccc1	-0.2	-16.2
O=C(O)COc1cc(O)c2c(=O)c(-c3ccc4c(c3)OCCO4)coc2c1	7.9	4.7
c1ccc(CN2CCC3(COCc4cnc(N5CCOCC5)nc43)C2)cc1 (stereo not given)	-1.4	-11.2

Source: PubChem (Buhrlage Lab, Dana-Farber Cancer Institute and Novartis Institutes for BioMedical Research (Cambridge, Mass))
